A short description of assay [1]: qHTS assay to identify small molecule antagonists of the progesterone receptor (PR) signaling pathway - cell viability counter screen (AID 1346798). Further: series mostly up to about 92 µM; nearly all actives have a fitted effect of over 50% in size. The method in brief: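 CellTiter-Glo luminescence; PR-UAS-bla HEK293T, 3,000 cells/well; compound + R5020, 16 hr, 37C/5% CO2; 30 min RT before read.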
The nature of assay [2]: qHTS assay to identify small molecule agonists of the progesterone receptor (PR) signaling pathway - cell viability counter screen (AID 1346799; calls by dose curve; further: nearly all actives have a fitted effect of over 45% in size; further: potency means the concentration at half of the fitted maximal effect). The essentials:
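In parallel with the beta-lactamase readout, cytotoxicity toward PR-UAS-bla HEK293T cells was measured by CellTiter-Glo luminescence following 16 hr compound incubation in 2% charcoal-stripped FBS medium.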
In general terms: In qHTS, concentration-response curves come from the screen itself.

Assay [3] is described as follows: qHTS assay to identify small molecule antagonists of the TGF-beta/Smad signaling pathway - cell viability counter screen (AID 1346824). Further: nearly all actives have a fitted effect of over 50% in size. The essentials:
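SBE-bla HEK 293T cells, incubated overnight, then compound plus 0.25 ng/mL TGF-beta1 (stock added) for 5 hr at 37 C. Viability was read in the same wells by CellTiter-Glo luminescence after 30 min at room temperature.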

The nature of assay [4]: qHTS assay to identify small molecule agonists of the TGF-beta/Smad signaling pathway - cell viability counter screen (AID 1346829). Further: top concentration of the series differs between compounds; nearly all actives have a fitted effect of over 45% in size. The method in brief:
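Same-well cytotoxicity: CellTiter-Glo added after the 2 hr room-temperature beta-lactamase substrate step, luminescence measured 30 min later; cells had 5 hr of compound at 37 C.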

The nature of assay [5]: qHTS assay to identify small molecule agonists of the TGF-beta/Smad signaling pathway (AID 1346859; active means well fitted activation curve with a large enough effect in the signal ratio in the repeat runs, not every such curve was filed as active; the % refers to the signal ratio; further: series mostly up to about 77 µM). The method in brief: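 After overnight seeding, SBE-bla HEK 293T cells are dosed with compounds in DMSO and kept 5 hr at 37 C, 5% CO2. LiveBLAzer-type FRET substrate is then applied for 2 hr at room temperature.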
Assay [6] is described as follows: Human pregnane X receptor (PXR) small molecule agonists, qHTS cell viability counter screen (AID 1346977). Further: nearly all actives have a fitted effect of over 50% in size. The essentials:
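Viability counter screen: CellTiter-Fluor signal in PXR-Luc HepG2 cells, 24hr compound exposure, 37C, 5% CO2.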

Assay [7] in a line: Caspase-3/7 induction in HepG2 cells by small molecules, qHTS assay (AID 1346978). Further: nearly all actives have a fitted effect of over 15% in size. The essentials: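 Wild-type HepG2 cells, 2,000/well, settled 5 hr at 37 C and 5% CO2, then compound-treated for 17 hr; caspase-3/7 activity read by luminescent Caspase-Glo 3/7 after 30 min at room temperature.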
The nature of assay [8]: Caspase-3/7 induction in CHO-K1 cells by small molecules, qHTS cell viability counter screen (AID 1346979). Further: nearly all actives have a fitted effect of over 35% in size. Further: potency means the concentration at half of the fitted maximal effect. The essentials: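 Viability readout by fluorescence (CellTiter-Fluor) on wild-type CHO-K1 cells exposed for 16hr at 37C and 5% CO2 to compounds delivered in DMSO; reagent incubated 1hr before reading.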
Assay [9] deals with Thyrotropin-releasing hormone receptor (Homo sapiens) (UniProt P34981). The assay is described as follows: qHTS assay to identify small molecule antagonists of the thyrotropin-releasing hormone receptor (TRHR) signaling pathway (AID 1346877; active means well fitted inhibition curve with a large enough effect in the repeat runs, not every such curve was filed as active; further: series mostly up to about 51 µM). The essentials: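 Screening used HEK293 cells engineered with TRHR, with a brief 5 min room-temperature compound exposure preceding addition of TRH to 1 nM. The read-out was kinetic calcium-dye fluorescence, concentration-response from 15 doses in triplicate.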

The target is the same in assay [10]. In words: qHTS assay to identify small molecule agonists of the thyrotropin-releasing hormone receptor (TRHR) signaling pathway (AID 1346891; calls by dose curve;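 further: HEK293 cells expressing TRHR with calcium dye readout; series mostly up to about 58 µM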). The essentials: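 Compounds were tested as agonists at 15 concentrations, in triplicate, on TRHR-Hek293 cells; calcium-sensitive dye fluorescence was recorded for 3 min following addition.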

The structures appear in SMILES notation. “And” between values parts separate entries of the source, which are not always exact repeats. Equal values may be shown once. Results filed as inconclusive are left out. More than one record can exist for a structure, and the calls need not agree. The source made the active and inactive calls. Unless noted, the call rests on the fitted dose curve; in most records, active means well fitted curve in the direction sought with a large enough effect in the repeat runs; inconclusive means weak or mixed curves; inactive means no such curve, though single readings can be large; an effect the other way counts as inactive or inconclusive.

Experimental findings from PubChem BioAssay (Tox21) are described below.

Chain of Thyrotropin-releasing hormone receptor (Homo sapiens) (P34981 whole entry, looked up): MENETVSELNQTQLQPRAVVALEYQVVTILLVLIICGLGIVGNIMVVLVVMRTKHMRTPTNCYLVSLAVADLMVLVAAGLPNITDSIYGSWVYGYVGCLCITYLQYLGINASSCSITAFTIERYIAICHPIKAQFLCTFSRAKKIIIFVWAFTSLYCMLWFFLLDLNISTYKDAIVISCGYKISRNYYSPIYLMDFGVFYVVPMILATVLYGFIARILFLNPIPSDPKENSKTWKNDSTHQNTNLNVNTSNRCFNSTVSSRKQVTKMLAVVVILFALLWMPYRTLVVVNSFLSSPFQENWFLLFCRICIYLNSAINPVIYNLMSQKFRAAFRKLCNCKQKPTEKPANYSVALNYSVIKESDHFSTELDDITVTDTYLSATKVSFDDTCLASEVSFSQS

Take `Nc1ccc(Oc2ccc(N)cc2)cc1`: the Potency entry in assay [1], in assay [2], in assay [3], in [5], in [6] and in assay [8] was “inactive” in each case. Moreover, the compound was classed as inactive in [4] and in assay [7].
Take `Cc1ccc([N+](=O)[O-])cc1C`: the Potency entry in assay [1], in [2], in assay [5], in assay [10], in assay [6] and in assay [8] was “inactive” throughout. For the same compound, the compound was classed as inactive in assay [4], in [9] and in assay [7].
For the compound `CN(N=O)c1ccccc1`, the Potency result in [1], in [2], in assay [5], in [10], in assay [6] and in [8] was “inactive” each time. For the same compound, the outcome in assay [4], in assay [9] and in assay [7] was inactive.
On to `CC1C=[C-]C=C1.[C-]#[O+].[C-]#[O+].[C-]#[O+].[Mn]`, for which the Potency entry in assay [1], in assay [2], in assay [3], in assay [5], in assay [6] and in assay [8] was “inactive” in each case. The outcome in assay [4] and in assay [7] was inactive.
For the compound `Cc1ccc(N)cc1Cl`, the Potency entry in [1], in assay [2], in assay [5], in [10], in assay [6] and in assay [8] was “inactive” in each case. For the same compound, the outcome in assay [4], in assay [9] and in assay [7] was inactive.
Regarding `Cc1ccc(N)cc1N`, the Potency result in [1], in assay [2], in assay [5], in [10], in [6] and in assay [8] was “inactive” in each case. Further, the outcome in assay [4], in [9] and in [7] was inactive.
`Cc1[nH]c(=O)n(C(C)(C)C)c(=O)c1Cl`: the Potency result in [1], in [2], in assay [3], in [5], in assay [6] and in [8] was “inactive” throughout. The compound was called inactive in assay [4].
For the compound `COC(=O)NS(=O)(=O)c1ccc(N)cc1`, the Potency result in [1], in [2], in assay [3], in assay [5], in assay [6] and in assay [8] was “inactive” in each case. The call in assay [4] and in assay [7] was inactive.
Consider `C[C@]12CC[C@H]3[C@@H](CC[C@@]45O[C@@H]4C(O)=C(C#N)C[C@]35C)[C@@H]1CC[C@@H]2O`, for which the Potency entry in assay [1], in [2], in assay [3], in assay [6] and in assay [8] was “inactive” throughout. Moreover, the outcome in assay [4] and in assay [7] was inactive.
As to `Nc1ccc(Br)cc1`, the Potency result in assay [1], in [5], in assay [10], in [6] and in [8] was “inactive” throughout. For the same compound, the Potency in [2] is 27.3 µM (active) and inactive. The compound was called inactive in [4], in [9] and in [7].
Regarding `[O-][Cl+2]([O-])O`, the Potency entry in [1], in assay [2], in [5], in assay [10], in assay [6] and in [8] was “inactive” in each case. For the same compound, the call in assay [4], in assay [9] and in [7] was inactive.
In the case of `CC(Oc1ccc(Cl)cc1Cl)C(=O)O` (centres undefined), the Potency result in [1], in assay [2], in [3], in [5], in assay [10] and in assay [6] was “inactive” in each case. In assay [8], the Potency result was “inactive”. Moreover, the result in [4] and in [9] was inactive.
For the compound `C=C(C)CCl`, the Potency entry in assay [1], in assay [2], in [3], in assay [5], in assay [6] and in assay [8] was “inactive” in each case. In addition, in [4], the outcome was inactive.
On to `COC(=O)c1ccccc1N`, for which the Potency entry in [1], in assay [2], in assay [5], in assay [10], in assay [6] and in assay [8] was “inactive” throughout. The compound was classed as inactive in assay [4], in assay [9] and in assay [7].
In the case of `OCCN(CCO)CCO`, the Potency entry in [1], in [2], in assay [3], in assay [5], in assay [6] and in assay [8] was “inactive” each time. The compound was called inactive in assay [4].
Regarding `O=Cc1cccc(Oc2ccccc2)c1`, the Potency entry in assay [1], in [2], in [3], in assay [5], in [6] and in assay [8] was “inactive” each time. For the same compound, the outcome in assay [4] and in [7] was inactive.
For `CC(C)(C)OOC(C)(C)C`, the Potency entry in assay [1], in assay [2], in assay [3], in assay [5], in [10] and in assay [6] was “inactive” throughout. Also, the Potency result in assay [8] is “inactive”. The compound was called inactive in [4] and in assay [9].
For `COP(N)(=O)SC` (centres undefined), the Potency result in assay [1], in assay [2], in assay [3], in [5], in assay [10] and in assay [6] was “inactive” each time. Further, in [8], the Potency entry was “inactive”. Also, the compound was called inactive in [4] and in [9].
Consider `Clc1cccc(Cl)c1Cl`, for which the Potency entry in [1], in assay [2], in [5], in [10], in assay [6] and in [8] was “inactive” in each case. The compound was called inactive in [4], in assay [9] and in [7].
On to `CNC(=O)Oc1ccccc1OC(C)C`, for which the Potency result in [1], in assay [2], in [3], in assay [5], in assay [10] and in assay [6] was “inactive” in each case. In addition, the Potency entry in assay [8] was “inactive”. The outcome in [4] and in assay [9] was inactive.
Consider `O=c1ccc(=O)[nH][nH]1`, for which the Potency result in assay [1], in [2], in [3], in assay [5], in assay [6] and in assay [8] was “inactive” each time. For the same compound, the call in assay [4] and in [7] was inactive.
Regarding `CCc1cccc(C)c1N(C(=O)CCl)C(C)COC` (centres undefined), the Potency result in assay [1], in assay [2], in [5], in assay [10], in assay [6] and in assay [8] was “inactive” throughout. Moreover, the compound was called inactive in [4], in assay [9] and in assay [7].
`O=S(=O)(c1ccc(Cl)cc1)c1cc(Cl)c(Cl)cc1Cl`: the Potency entry in [1], in assay [5], in assay [10] and in assay [6] was “inactive” each time. Besides, the call in assay [4], in assay [9] and in assay [7] was inactive. Moreover, the Potency in assay [8] was 54.4 µM (active) and 68.6 µM (active).
`CN=C=S`: the Potency result in assay [1], in assay [2], in assay [5], in [10], in assay [6] and in assay [8] was “inactive” each time. Further, the compound was called inactive in [4] and in assay [9].
For the compound `c1ccc2c(c1)oc1ccccc12`, the Potency result in assay [1], in assay [2], in [5], in [10], in assay [6] and in assay [8] was “inactive” each time. For the same compound, the outcome in [4] and in assay [9] was inactive.
For `O=c1n(Cl)c(=O)n(Cl)c(=O)n1Cl`, the Potency entry in assay [1], in assay [2], in assay [5], in [10], in assay [6] and in assay [8] was “inactive” throughout. Besides, the outcome in assay [4], in assay [9] and in [7] was inactive.
In the case of `Cc1ccccc1O`, the Potency entry in [1], in assay [2], in [5], in assay [10], in [6] and in [8] was “inactive” in each case. Moreover, the compound was classed as inactive in assay [4], in [9] and in assay [7].
As to `O=NN1CCCC1`, the Potency result in assay [2], in [3], in assay [5], in [6] and in assay [8] was “inactive” each time. In addition, the result in assay [4] and in assay [7] was inactive.
